Compounds without any hit were thinned out: in the full panel of roughly 83,000, 20% have a hit.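 96-well plates, one dose, 48 hours. Percent growth reported; active if below 10.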 The source made the active and inactive calls.

This assay has as its system MDA-MB-468 breast. Nature of the assay: NCI-60 one-dose screen, 48 h (100 = growth as untreated, 0 = no growth, -100 = all killed). The note with it: 10 µM unless noted.
Regarding `O=S(=O)(NCCCNc1cc(-c2cn(-c3ccccc3)nc2-c2cccc(O)c2)ccn1)c1ccc(F)cc1`, the growth was -1.5% (active).

`COc1cnc2c(c1)C(=O)c1c-2n(CCCNC2=NCCS2)c(=O)c2cc([N+](=O)[O-])ccc12`: the growth is -39% (active).

Take `COc1cc2nc(-c3ccc(C(F)(F)F)cc3)cc(OCCN3CCCCC3)c2cc1OC`: the growth was 93.6% (inactive).

`O=C1CCCC2=C1C(c1c[nH]c3ccc(Br)cc13)Cc1cc(Br)ccc1N2` (stereo not given): the growth was -6.51% (active).

`COc1ccc(/C=N/C2=C(C#N)C(c3ccccc3)c3c(ccc4ccccc34)O2)cc1` (stereo not given): the growth was -3.92% (active).

With `O=S(=O)(c1cccc(NC2=Nc3cccc4cccc2c34)c1)N1CCCC1`, the growth was 36.4% (inactive).

Take `COc1ccc(Nc2nc(SC)nc(-c3cccc([N+](=O)[O-])c3)c2C#N)cc1`: the growth was 54.7% (inactive).

On to `COc1cccc(OC)c1-c1nnn(C)c1C(=S)N1CCN(c2ccc([N+](=O)[O-])cc2Cl)CC1`, for which the growth was 89% (inactive).

For `[2H]c1nc(Nc2ncc(F)c(-c3cc(F)c4nc(C)n(C(C)C)c4c3)n2)c([2H])c([2H])c1CN1CCN(C([2H])([2H])C([2H])([2H])[2H])CC1`, the growth was 103% (inactive).

As to `Cc1ccc(C(=O)NCCNc2nccc(-c3c(-c4cccc(F)c4)nc4sccn34)n2)cc1`, the growth was 38.7% (inactive).

In the case of `CCn1c2ccccc2c2cc(NC(=O)Nc3ccc([N+](=O)[O-])cc3C)ccc21`, the growth was 7.62% (active).

Consider `CC(C)(C)c1ccc(C(=O)Nc2sc3c(c2C(N)=O)CC/C(=N\O)C3)cc1`, for which the growth is 2.17% (active).

On to `CN(C)CCCNc1c2ccc(Cl)cc2nc2c1oc1ccc(Cl)cc12`, for which the growth is 36.4% (inactive).

On to `CCc1ccc(-c2ccc(NC3CCCCCC3)nn2)cc1S(N)(=O)=O`, for which the growth is 102% (inactive).

For the molecule `COc1ccc(-c2nnc(-c3ccc4c(c3)nc(-c3ccccc3)n4C3CCCCC3)o2)cc1`, the growth is 83.8% (inactive).

In the case of `O=C(O)c1cccc2oc(-c3ccccc3O)nc12`, the growth is 35.2% (inactive).

In the case of `CN1CCN(Cc2ccc(NC(=O)c3nc4ccc5[nH]ncc5c4c4c3CCC4)cc2C(F)(F)F)CC1`, the growth was -59.2% (active).

Take `COc1cnc2c(c1)C(=O)c1c-2n(CCCn2ccnc2)c(=O)c2cc(F)ccc12`: the growth is -35.7% (active).

Regarding `CCOc1cccc(-c2nc3sccn3c2-c2ccnc(S(C)(=O)=O)n2)c1`, the growth is -0.693% (active).

Take `COc1cc(NC(=O)COc2ccccc2)c(C(N)=O)cc1OC`: the growth was 17.7% (inactive).

`CCOC(=O)CCC(=O)O[C@H]1[C@H](O[C@@H]2[C@@H](C)[C@H](O[C@H]3C[C@@](C)(OC)[C@@H](O)[C@H](C)O3)[C@@H](C)C(=O)O[C@H](CC)[C@@](C)(O)[C@H](O)[C@@H](C)C(=O)[C@H](C)C[C@@]2(C)O)O[C@H](C)C[C@@H]1N(C)C`: the growth was 109% (inactive).

Regarding `O=C(CCCNC(=O)c1nc(-c2ccccc2)n(-c2ccccc2)n1)NO`, the growth is 98.8% (inactive).

For the molecule `O=C(CCCCNC(=O)c1cc(=O)c(O)co1)Nc1ccccc1`, the growth is 35% (inactive).

`COc1ccc(/C(C#N)=C/c2cc(OC)c(OC)c(OC)c2)cc1`: the growth is 27.6% (inactive).

In the case of `CC/C(=C(/c1ccc(Cl)cc1)c1ccc(OCCN2CCCC2)cc1)c1ccccc1`, the growth was 46.9% (inactive).

In the case of `CC(C)n1cnc2c(Nc3cccc(Cl)c3)nc(N[C@H]3CCCC[C@@H]3N)nc21`, the growth is 20% (inactive).

For the molecule `N#C/C(=N\Nc1ccc(Cl)cc1)C(=O)C1CC1`, the growth is 27.1% (inactive).

`CCn1cc(-c2ccnc3[nH]c(-c4cccc(CN(C)C)c4)cc23)c(-c2ccc(NC(=O)N(C)C)cc2)n1`: the growth is 56.5% (inactive).

On to `C#CCN(C)CCCOc1ccc(NCc2ccc(/C=C/C(=O)NO)cc2)cc1Cl`, for which the growth was -47.6% (active).

On to `CC(=O)Nc1cc(F)cc(-c2ccc3[nH]cc(-c4ccccc4)c3n2)c1`, for which the growth was -21.9% (active).

`N#Cc1ccc(O)c(C2=NCC(c3ccc(-c4ccccc4)cc3)O2)c1` (stereo not given): the growth was 26.9% (inactive).

For the molecule `Cn1cc(-c2nn3c(=O)cc(-c4ccccc4)nc3s2)c2cc(F)ccc21`, the growth is 38.9% (inactive).

For `C=C(C)CCCC(C)CC#N` (stereo not given), the growth is 93.3% (inactive).

`O=c1cc(N/N=C/c2ccc(F)cc2)c2cc(Cl)ccc2[nH]1`: the growth was 73% (inactive).

For the molecule `Cc1cn(-c2cc(NC(=O)c3cncc(C#Cc4c(N)ncc5ccc(F)cc45)c3)cc(C(F)(F)F)c2)cn1`, the growth was 50.8% (inactive).

`O=C1[C@H]2Cc3c([nH]c4ccccc34)[C@@H](c3ccc(Cl)cc3)N2C(=O)CN1C1CCN(Cc2ccccc2)CC1`: the growth was 27.3% (inactive).

For the molecule `O=C(c1cccc(F)c1)n1ccc2cc(NC(=S)Nc3cccnc3)ccc21`, the growth was 91.9% (inactive).

Regarding `COc1ccc(C2=NN(C(C)=O)C(c3cn(-c4ccccc4)nc3-c3ccc(Cl)cc3)C2)cc1` (stereo not given), the growth was -1.41% (active).

In the case of `CC(=O)NCC(=O)Nc1ccc(-c2nnc3ccccn23)nc1.CC(=O)NCC(=O)Nc1ccc(-c2nnc3ccccn23)nc1.[Pt+2]`, the growth is 116% (inactive).

With `COc1cc(-c2nc(N=Nc3c(O)[nH]c4ccc(Br)cc34)[nH]c(=O)c2C#N)cc(OC)c1OC`, the growth was 103% (inactive).

(Values after PubChem BioAssay (NCI).)
